Compound activity from PubChem.
This is a sample that favours compounds with a hit; in the whole collection about 12% have one here.
Sfp inh – Sfp phosphopantetheinyl transferase inhibition; Potency, µM, without a hit: largest response in the series, negative = inhibition, usual class: inhibitors; 3.5% of 310,000 active; Biochemical Sfp PPTase activity, qHTS; Q9F4F7;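 further: the enzyme is Sfp with the accession as filed and its product quenches rhodamine fluorescence; 0% = enzyme reaction without inhibitor and -100% = no enzyme wells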
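Sfp 15 nM + cpd, 15 min RT; start w/ rhodamine-CoA 5 uM, BHQ-2-YbbR 12.5 uM (final); 50 mM Hepes pH 7.6, 10 mM MgCl2, 0.01% NP-40, 0.01% BSA; read 525/598 nm at 0 and 30 min.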
BAZ2B inh – blocks human BAZ2B; AlphaScreen BAZ2B-H3K14Ac peptide displacement; Potency, µM (series often up to 114 µM), for the others: at the highest dose activity change, negative = inhibition, usual class: inhibitors; 4.4% of 360,000 active; AID 504333; further: on the % scale 0 is the no-effect control and ±100 the full control effect; nearly all actives have a fitted effect of over 60% in size
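Multi-concentration screen (max 110 uM) measuring displacement of acetylated histone H3 peptide from BAZ2B by AlphaScreen, using 50 nM protein, 50 nM peptide and 10 ug/mL streptavidin donor plus Ni-chelate acceptor beads.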
G9a inh – inhibitors of human histone lysine methyltransferase G9a; Q96KQ7; 8.8% of 350,000 active; G9a H3K9 monomethylation, AlphaScreen, 2 h; Potency, µM (highest dose often 102 µM), without a hit: top-dose activity, negative = inhibition, hits mostly inhibitors; further: on the % scale 0 is the no-effect control and ±100 the full control effect; nearly all actives have a fitted effect of over 75% in size
Target sequence (Q96KQ7 913-1193 limits assumed): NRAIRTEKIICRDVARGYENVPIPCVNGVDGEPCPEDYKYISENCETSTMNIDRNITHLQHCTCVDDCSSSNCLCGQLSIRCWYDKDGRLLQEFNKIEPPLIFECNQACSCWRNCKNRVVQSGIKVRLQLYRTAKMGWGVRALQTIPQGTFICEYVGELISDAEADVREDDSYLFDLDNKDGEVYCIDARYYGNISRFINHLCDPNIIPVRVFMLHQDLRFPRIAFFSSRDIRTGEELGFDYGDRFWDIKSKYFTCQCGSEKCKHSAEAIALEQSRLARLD
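G9a (20 nM) preincubated 15 min RT with compounds, then 500 nM biotinylated H3K9 peptide and 20 uM SAM added; 2 h RT reaction. Monomethyl-H3K9 product detected by AlphaScreen with anti-H3K9me1 antibody, streptavidin donor and anti-rabbit IgG acceptor beads.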
HP1b chromo inh – blocks HP1-beta chromodomain binding to methylated histone tails. AlphaScreen HP1-beta / biotin-H3K9me3 peptide binding. 0.56% of 390,000 active. P83916. AID 540317. Potency, µM (doses to about 114 µM), for the others: at the highest dose activity change, negative = inhibition, actives largely listed as inhibitors; further: nearly all actives have a fitted effect of over 70% in size
Target sequence (P83916 whole entry, looked up): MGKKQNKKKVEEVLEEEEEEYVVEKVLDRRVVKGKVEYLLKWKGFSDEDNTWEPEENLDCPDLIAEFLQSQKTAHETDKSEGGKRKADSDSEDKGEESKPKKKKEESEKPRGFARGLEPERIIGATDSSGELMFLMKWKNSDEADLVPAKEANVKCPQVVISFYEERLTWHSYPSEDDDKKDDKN
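HP1-beta protein (50 nM final) preincubated 30 min at room temperature with biotinylated H3(1-18)K9me3 peptide (50 nM) in PBS pH 7.4, 0.01% Tween-20, then compound added for 30 min. AlphaScreen streptavidin donor/nickel chelate acceptor beads (10 ug/mL final), 30 min dark, luminescence read.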
L3MBTL1 inh – blocks human L3MBTL1; AlphaScreen L3MBTL1–H3K9me1 peptide binding; Potency, µM (series often up to 57.1 µM), for the others: top-dose activity, negative = inhibition, hits mostly inhibitors; 0.66% of 230,000 active; AID 485360; further: on the % scale 0 is the no-effect control and ±100 the full control effect; nearly all actives have a fitted effect of over 60% in size
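Displacement of a biotinylated histone H3(1-15) peptide monomethylated at Lys9 (75 nM) from L3MBTL1 (50 nM) was measured by AlphaScreen after a 30 min room-temperature compound incubation; cefsulodin titration served as intraplate control.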
JMJD2A Tudor – blocks the human JMJD2A Tudor domain; AlphaScreen JMJD2A-Tudor / H3K4me3 peptide binding; AID 504339; O75164; 4.4% of 390,000 active; Potency, µM (doses to about 114 µM), inactives show at the top dose activity change, negative = inhibition, usual class: inhibitors; further: on the % scale 0 is the no-effect control and ±100 the full control effect; nearly all actives have a fitted effect of over 50% in size
An asterisk follows results filed as active; ? = inconclusive; . = not tested or not shown; [ ] = another dose, or the depositor's remark. The call rests on the fitted dose curve; in most records, active means well fitted curve in the direction sought with a large enough effect; inconclusive means small, poorly fitted or top-dose-only effect, or another doubt; inactive means no such curve, though single readings can be large; an effect the other way counts as inactive or inconclusive. Potency means the concentration at half of the fitted maximal effect.

SMILES | Sfp inh | BAZ2B inh | G9a inh | HP1b chromo inh | L3MBTL1 inh | JMJD2A Tudor
Cc1ccc(N(C)S(=O)(=O)c2ccc3[nH]c4c(c3c2)CCCC4)cc1 | . | ? | ? | -9.7% | . | ?
O=C(NCc1n[nH]c(=S)n1-c1ccccc1Cl)c1ccc(S(=O)(=O)N2CCCCC2)cc1 | -3.2% | 4.1% | 10µM* | 37.8% | . | -32.4%
Nc1nc(NCCO)nc(N2CCCCCC2)c1[N+](=O)[O-] | 18.7% | -1.7% | -8.9% | 25.0% | . | -6.8%
Cc1ccc(NC(=O)N2CC3CCCN3c3ccccc32)cc1Cl (configuration not stated) | . | 28.2µM* | 8.91µM* | ? | . | 39.8µM*
CCOC(=O)C1CCN(S(=O)(=O)c2cn(C)c(=O)n(C)c2=O)CC1 | ? | 13.7% | -0.6% | 31.3% | 7.2% | -19.4%
CC1CC(OCC(O)CN2CCOCC2)CC(C)(C)C1 (configuration not stated) | 3.2% | 2.9% | -10.9%[59 µM] | 36.2% | 4.2% | -15.2%
COc1ccc(OC)c(CNc2ncc(-c3cccc([N+](=O)[O-])c3)n2C)c1 | ? | 50.1µM* | 28.2µM* | 14.1µM* | -20.3% | 44.7µM*
Cc1ccc(/C=N/NC(=O)Cn2nc(C)c([N+](=O)[O-])c2C)o1 | 44.7µM* | -17.7% | 50.1µM* | 31.4% | 6.5% | -21.5%
COc1ccc(-c2noc(CCC(=O)Nc3ccc(C(F)(F)F)cc3)n2)cc1 | . | ? | 5.2%[59 µM] | 14.2% | . | -11.0%
CC1CCCN(C(=O)CCCn2c(=S)[nH]c3ccccc3c2=O)C1 (configuration not stated) | ? | 2.9% | 44.7µM* | 29.6% | . | -14.9%
Cc1nnc(SCc2cc(=O)n3cccc(C)c3n2)s1 | . | 13.2% | 2.7%[59 µM] | 27.3%[57 µM] | . | -7.1%
O=C(CSc1nnc2c(n1)[nH]c1ccccc12)NCc1ccco1 | 39.8µM* | ? | 10µM* | 18.9% | -9.4% | -28.6%
CSc1ccc(CN2CCN(Cc3ccccc3)C(CCO)C2)cc1 (configuration not stated) | 15.8% | -12.5% | -8.3% | 18.5% | -16.3% | -18.4%
CC(=O)c1nc2ccccc2n1S(=O)(=O)c1ccc(C)cc1 | 2.6% | ? | ? | 17.6% | -0.3% | -9.3%
COc1ccccc1-c1sc2ccccc2c1-c1ccc(OCCN2CCCCC2)cc1 | . | . | . | ? | -15.9% | 35.5µM*
CCCCCn1c(=O)[nH]c2cc(C(=O)NC(C)CC)ccc2c1=O (configuration not stated) | . | 1.6% | 8.2%[59 µM] | 19.7% | . | 11.3%
COc1ccccc1C1/C(=C(\O)c2ccc3c(c2)OCCO3)C(=O)C(=O)N1Cc1cccnc1 (configuration not stated) | 3.9% | ? | ? | 1.2%[57 µM] | . | 50.1µM*
CCOc1ccc(N2CC(C(=O)Nc3ccc(S(=O)(=O)N4CCOCC4)cc3)CC2=O)cc1 (configuration not stated) | 6.1% | -5.0% | -42.7% | 4.8% | -0.7% | -17.2%
O=S(=O)(Cc1ccc(Cl)cc1)N1CCN(Cc2ccccc2)CC1 | 0.3% | -6.6% | ? | 41.5% | -1.7% | -9.6%
CCOc1ccc(-n2c(=O)c3c4c(sc3n(Cc3cccc(Cl)c3)c2=O)CCCC4)cc1 | . | -9.8% | -1.6%[59 µM] | 25.7% | . | 0.0%
CC(=O)c1sc(-c2ccccn2)nc1C | -3.6% | 6.1% | 35.5µM* | . | . | .
COc1ccc(-c2nc3ccccc3c(=O)n2Cc2ccccc2)cc1COc1ccc(NC(C)=O)cc1 | . | . | . | . | . | -10.2%
Cc1ccc(C2=NC(=O)/C(=C/c3cc(O)c(O)c(Br)c3)S2)cc1 | 44.7µM* | 3.55µM* | 2.24µM* | 3.16µM* | . | 5.01µM*
Oc1ccc(Cl)cc1CNc1ccccn1 | 15.7% | 6.4% | 15.8% | 30.4% | -0.4% | -15.1%
S=C(NCCc1c[nH]c2ccccc12)NC1CCCCC1 | 17.3% | ? | 22.1%[59 µM] | ? | . | 35.5µM*
Cc1ccccc1-c1cncnc1N1CCNCC1 | 25.4% | . | . | . | . | .
